In PubChem BioAssay AID624263 (National Center for Advancing Translational Sciences (NCATS), 2012):
The campaign covered roughly 410,000 compounds. About 820 (0.2%) were called active. Inconclusive results (about 2%) are left out. This is one part of a sample in which actives are shown more often than they occur. Calls come from the whole dose curve; as a rule, active = well fitted activation curve with a large enough effect; inconclusive = small, poorly fitted or top-dose-only effect; inactive = flat fitted curve, though single readings scatter; cell line not stated here.

assay: A Quantitative High throughput Screen to Identify Chemical Modulators of PINK1 Expression; settings: PINK1 immunofluorescence, high-content cytometry, 24 h; series mostly up to 76.6 µM; activation (PINK1 increase): at the top concentration; note: nearly all actives have a fitted effect of over 65% in size; for activation (PINK1 increase): % of control where 0% means no effect
In short: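 Readout is PINK1 immunofluorescence, quantified alongside mitochondrial, cell and nuclear markers by laser-scanning microplate cytometry. Cells from a stable line were exposed to compound titrations (5 concentrations) for 24 hours, with CCCP controls.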
Potency is the fitted concentration of half-maximal effect.

| Compound | activation (PINK1 increase) | Potency |
| --- | --- | --- |
| COc1ccc(CCNC(=O)CCCCn2c(=O)c3ccccc3n(Cc3ccccc3)c2=O)cc1OC | 1.18% (inactive) | – |
| COc1ccccc1CNC(=O)C1CCN(S(=O)(=O)c2ccc3c(c2)OCCO3)CC1 | 1.24% (inactive) | – |
| COc1ccc(Oc2ncc3nc(-c4ccc(F)cc4)c(=O)n(C)c3n2)cc1 | -0.15% (inactive) | – |
| O=C(C(=O)N1CCOc2ccc(CN3CCN(Cc4ccccn4)CC3)cc2C1)c1ccccc1 | 0.0595% (inactive) | – |
| COc1ccc(-n2c(CNC(=O)c3cc(C(F)(F)F)ccc3Cl)nnc2SC)cc1 | -0.22% (inactive) | – |
| COc1ccc2c(c1)c(=Cc1ccc(N(C)C)cc1)c1cc(-c3ccccc3)[n+](C)n12 | -1.26% (inactive) | – |
| O=C(NCc1cc(C(F)(F)F)cc(C(F)(F)F)c1)C1CC(c2cccc(F)c2)=NO1 (stereo not given) | 9.67% (inactive) | – |
| CC(C)C(=O)NC(C)c1nnc2n1CCN(Cc1cccc3ncccc13)CC2 (stereo not given) | -0.848% (inactive) | – |
| COC(=O)c1ccccc1C(=O)NCc1nc(N2CCCC2)c2cccc(C)c2n1 | -0.339% (inactive) | – |
| Cc1nc2cnc(N3CCNCC3)nc2n(Cc2ccc(F)cc2)c1=O | -0.606% (inactive) | – |
| CSc1nsc(NC(=O)Nc2ccccc2)n1 | – | 22.4 µM (active) |
| CN(C)c1ccc(/C=N\Nc2ccc([N+](=O)[O-])cc2[N+](=O)[O-])cc1Cl | 0.417% (inactive) | – |
| C/C=C/NNC(=O)Cc1ccc(OC)cc1 | 7.35% (inactive) | – |
| COc1ccc(Cl)cc1-c1cc(C(=O)Nc2cc(OC)c(OC)c(OC)c2)[nH]n1 | -1.2% (inactive) | – |
| CCc1noc(C)c1C(=O)NCCN1Cc2cc(OC)ccc2OC(CC)C1 (stereo not given) | -0.237% (inactive) | – |
| COc1ccccc1C1CN(Cc2ccccc2O)Cc2ccccc2O1 (stereo not given) | 0.0982% (inactive) | – |
| O=C(CN1Cc2ccccc2OC(c2ccccc2)C1)N1CCCCC1c1cccnc1 (stereo not given) | 0.558% (inactive) | – |
| Cn1c(SCC(=O)Nc2cccc(O)c2)nnc1-c1ccc(S(=O)(=O)N2CCOCC2)cc1 | – | 14.1 µM (active) |
| CC(C)N1C[C@@H](NCc2ccccc2O)C[C@H]1C(=O)N1CCN(c2cccc(C(F)(F)F)c2)CC1 | -0.16% (inactive) | – |
| CN(Cc1cccc2ncccc12)C(=O)c1cnn(-c2nccc(-c3ccccc3F)n2)c1C1CC1 | -0.707% (inactive) | – |

| Compound | activation (PINK1 increase) | Potency |
| --- | --- | --- |
| COc1cc(=O)n2c(c1C(=O)NCc1ccco1)CCN(Cc1ccccc1)CC2 | -0.574% (inactive) | – |
| CCS(=O)(=O)Nc1cc(C(=O)N2C[C@@H](C)O[C@@H](C)C2)c2c(c1)nc(-c1ccccc1)n2C | 0.73% (inactive) | – |
| Cc1oc(-c2cccc(NC(=O)c3ccccc3)c2)nc1CNC(=O)c1cnc2ccccn2c1=O | 0.787% (inactive) | – |
| O=C1NC(CC(=O)N2CCC(n3c(C4CCC4)nc4cccnc43)CC2)c2ccccc21 (stereo not given) | -0.132% (inactive) | – |
| CC(=O)c1cccc(NC(=O)CSc2nc3c(c(=O)[nH]2)CCC3)c1 | 1.26% (inactive) | – |
| COc1ccc(OC)c2sc(N3CCN(C(=O)C4COc5ccccc5O4)CC3)nc12 (stereo not given) | -0.0279% (inactive) | – |
| O=C(CNS(=O)(=O)c1cccc(C(F)(F)F)c1)Nc1ccccc1F | – | 10 µM (active) |
| COc1cc(C)c(CN2CCc3nnc(C(C)NC(=O)c4cccnc4)n3CC2)cc1C (stereo not given) | 0.397% (inactive) | – |
| Cc1ccc(C)c(NC(=S)NNC(=S)Nc2ccc(C(C)C)cc2)c1 | – | 14.1 µM (active) |
| O=[N+]([O-])c1ccccc1N/N=C1\CCc2ccccc21 | 1.04% (inactive) | – |
| CNCCCOc1cc2nc(N3CCCN(C)CC3)nc(NC3CCN(C)CC3)c2cc1OC | 0.921% (inactive) | – |
| COc1cc(=O)n2c(c1C(=O)N(C)Cc1nccs1)CCN(Cc1ccc(Cl)cc1)CC2 | 1.54% (inactive) | – |
| CCN(CC)c1ccc(/C=C/c2c(C)cnc3ccc(C)cc23)cc1 | 3.71% (inactive) | – |
| CCCCOc1ccc(C(=O)NO)cc1 | 1.55% (inactive) | – |
| CS(=O)(=O)c1ccccc1C(=O)Nc1ccc2sccc2c1 | 1.33% (inactive) | – |
| O=C(CCc1ccccc1)Nc1ncc([N+](=O)[O-])s1 | – | 20 µM (active) |
| CCC1CN(CCNC(=O)c2cccnc2C)Cc2cc(OC)ccc2O1 (stereo not given) | -0.526% (inactive) | – |
| CC(=O)c1ccc(NC(=O)C(C)NCc2ccc(Cl)cc2)cc1 (stereo not given) | 0.227% (inactive) | – |
| O=[N+]([O-])c1ccc(O)c(/C=N/Nc2ccccc2[N+](=O)[O-])c1 | – | 20 µM (active) |
| Cc1[nH]c2c(C(=O)NCC3Cc4cccc(-c5cccnc5)c4O3)cccc2c1C (stereo not given) | 1.19% (inactive) | – |

| Compound | activation (PINK1 increase) | Potency |
| --- | --- | --- |
| N#Cc1ccc[n+](CC(=O)c2ccc(O)c(O)c2)c1 | 0.262% (inactive) | – |
| Oc1c(Br)cccc1/C=N/Nc1c(F)c(F)c(F)c(F)c1F | – | 39.8 µM (active) |
| COCC(C)NC(=O)c1ccc(-n2nc(C(F)(F)F)cc2-c2cccs2)cc1 (stereo not given) | -2.38% (inactive) | – |
| Cc1cc(C2=NNC(=Nc3ccc(S(=O)(=O)N4CCOCC4)cc3)SC2)c(C)n1CC1CCCO1 (stereo not given) | – | 35.5 µM (active) |
| Cc1ccc(-c2ccc(C(=O)N3CCc4nnc(CNC(=O)c5ccccc5)n4CC3)cc2)cc1 | 0.715% (inactive) | – |
| CO[C@H]1[C@H](NC(=O)C(C)C)c2ccccc2C12CCN(Cc1cnc(N(C)C)s1)CC2 | 0.667% (inactive) | – |
| Cc1ccnc(SCC(=O)Nc2cccc(S(=O)(=O)N3CCOCC3)c2)n1 | 1.18% (inactive) | – |
| CN(C(=O)CSc1nnc(NC(=O)Nc2ccccc2)s1)c1ccccc1 | 1.45% (inactive) | – |
| COc1c2c(cc3occ(-c4ccc5c(c4)OCO5)c(=O)c13)OC(C)(C)C=C2 | 1.47% (inactive) | – |
| OCC(O)C(O)C(O)C(O)C=Nc1ccc(/C=C/c2ccnc3ccccc23)cc1 (stereo not given) | 0.535% (inactive) | – |
| O=C(Nc1ccccc1C(F)(F)F)c1nc(S(=O)(=O)Cc2ccccc2F)ncc1Cl | 3.33% (inactive) | – |
| CC(C)Cc1cc(C(=O)NCCc2ccccc2)no1 | 0.759% (inactive) | – |
| Cc1ccc(C(=O)Nc2cccc(-c3nc(CNC(=O)c4ccccc4-n4cccn4)c(C)o3)c2)s1 | 1.36% (inactive) | – |
| CC(C)(C)C1CCC(NC(=O)c2cnn3c2NC(=C2CC2)C=C3C(F)F)CC1 (stereo not given) | -0.21% (inactive) | – |
| COc1cc2nc(N3CCCN(C)CC3)nc(NC3CC3)c2cc1OC | 1.39% (inactive) | – |
| S=c1[nH]c(=S)c2n[nH]nc2[nH]1 | 0.817% (inactive) | – |
| C=C1C=C(C)n2ncc(C(=O)Nc3ccccc3O)c2N1 | 1.83% (inactive) | – |
| O=Nc1c(O)cc(O)c2ccccc12 | 1.49% (inactive) | – |
| COc1cccc(C(=O)Nc2ccc3oc(-c4ccc5ccccc5c4)nc3c2)c1 | -0.987% (inactive) | – |
| Cn1cccc1C(=O)N1CCC2(CC1)CN(c1cccc(-c3ccccc3)c1)C2 | 0.654% (inactive) | – |
